The results in this text go back to PubChem BioAssay (NCATS).

Results filed as inconclusive are left out. Active and inactive are the calls of the source. Calls come from the whole dose curve; as a rule, active = well fitted curve in the direction sought with a large enough effect; inconclusive = small, poorly fitted or top-dose-only effect, or another doubt; inactive = no such curve, though single readings can be large; an effect the other way counts as inactive or inconclusive.

A short description of test [1]: S16 Schwann cell viability assay (CellTiter-Glo assay) (AID 624031).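 Note: native untransfected S16 rat Schwann cells; cellular ATP luminescence as a viability measure; nearly all actives have a fitted effect of over 70% in size.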 The gist of the method: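 Cells were seeded at 500-750 per well in phenol red-free DMEM with 10% FBS and left overnight. Compounds or DMSO were pinned in, incubation ran 24 h at 37 °C/5% CO2, then CellTiter-Glo reagent was added and luminescence measured.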
(In general: In ATP-based viability assays light output follows the ATP content of the culture.)

Another test relates to AA1029. The test is described as follows: qHTS profiling for inhibitors of Plasmodium falciparum proliferation (AID 504749). Note: nearly all actives have a fitted effect of over 60% in size. Note: potency is the fitted concentration of half-maximal effect. As to conditions: P. falciparum in erythrocytes, SYBR Green DNA, 72 h; series mostly up to 12.8 µM. In outline:
(§1)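 SYBR Green fluorescence of parasite DNA, read after lysis and overnight dark incubation, measured growth over 72 h in erythrocyte culture at 0.3% parasitemia and 2.5% hematocrit. Data normalised to DMSO and 0.29 uM artemisinin, with plate-drift correction.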

Another test concerns AS120. The description is as above. As to conditions: P. falciparum in erythrocytes, SYBR Green DNA, 72 h; series mostly up to 12.8 µM. The gist of the method:
as §1

In another test the test system is ATS189. Described as above. The settings on record: P. falciparum in erythrocytes, SYBR Green DNA, 72 h; series mostly up to 12.8 µM. The gist of the method:
as §1

A further test deals with ATS95. Described as above. The settings on record: P. falciparum in erythrocytes, SYBR Green DNA, 72 h; series mostly up to 12.8 µM. In outline: as §1
In another test the test system is CP191. Described as above. As to conditions: P. falciparum in erythrocytes, SYBR Green DNA, 72 h; series mostly up to 12.8 µM. The gist of the method: as §1
The test system of the next test is CP192. Described as above. As to conditions: P. falciparum in erythrocytes, SYBR Green DNA, 72 h; series mostly up to 12.8 µM. In outline: as §1
The subject of the next test is CP238. The description is as above. As to conditions: P. falciparum in erythrocytes, SYBR Green DNA, 72 h; series mostly up to 12.8 µM. The gist of the method: as §1
The subject of a further test is CP247. The description is as above. The settings on record: P. falciparum in erythrocytes, SYBR Green DNA, 72 h; series mostly up to 12.8 µM. The gist of the method:
as §1

The subject of another test is CP256. Described as above. As to conditions: P. falciparum in erythrocytes, SYBR Green DNA, 72 h; series mostly up to 12.8 µM. The gist of the method: as §1
The next test deals with CP262. The test is described as above. The settings on record: P. falciparum in erythrocytes, SYBR Green DNA, 72 h; series mostly up to 12.8 µM. The gist of the method:
as §1

A further test concerns CP265. The test is described as above. The settings on record: P. falciparum in erythrocytes, SYBR Green DNA, 72 h; series mostly up to 12.8 µM. In outline: as §1
In another test the test system is Dd2. Described as above. As to conditions: P. falciparum in erythrocytes, SYBR Green DNA, 72 h; series mostly up to 12.8 µM. In outline: as §1
In a further test the test system is N140. The test is described as above. The settings on record: P. falciparum in erythrocytes, SYBR Green DNA, 72 h; series mostly up to 12.8 µM. In outline:
as §1

The next test relates to P93_24. The description is as above. As to conditions: P. falciparum in erythrocytes, SYBR Green DNA, 72 h; series mostly up to 12.8 µM. In outline:
as §1

The test system of another test is PAD. The description is as above. The settings on record: P. falciparum in erythrocytes, SYBR Green DNA, 72 h; series mostly up to 12.8 µM. In outline:
as §1

Another test concerns PC15. The test is described as above. The settings on record: P. falciparum in erythrocytes, SYBR Green DNA, 72 h; series mostly up to 12.8 µM. The gist of the method: as §1
The test system of another test is SC27B. The test is described as above. As to conditions: P. falciparum in erythrocytes, SYBR Green DNA, 72 h; series mostly up to 12.8 µM. In outline:
as §1

A further test relates to TAB109. The description is as above. The settings on record: P. falciparum in erythrocytes, SYBR Green DNA, 72 h; series mostly up to 12.8 µM. The gist of the method:
as §1

The subject of the next test is TAB165. Described as above. The settings on record: P. falciparum in erythrocytes, SYBR Green DNA, 72 h; series mostly up to 12.8 µM. In outline: as §1

`CC(=O)[C@@H]1CC[C@@H]2[C@@H]3C[C@H](C)C4=CC(=O)CC[C@@]4(C)[C@H]3[C@H](O)C[C@]21C`: the compound was classed as inactive in test [1]. The Potency result with AA1029, in the test on AS120, in the test with ATS189, in the test on ATS95, in the test on CP191 and in the test with CP192 was “inactive” in each case. The Potency result in the test on CP238, in the test with CP247, in the test on CP256, in the test on CP262, in the test with CP265 and in the test on Dd2 was “inactive” in each case. Also, the Potency result with N140, with P93_24, in the test with PAD, with PC15, in the test on SC27B and in the test with TAB109 was “inactive” throughout. For the same compound, the Potency entry in the test with TAB165 is “inactive”.

`C[C@@]12CC[C@H]3[C@@H](CCC4=CC(=O)CC[C@]43C)[C@H]1CC[C@H]2C(=O)CO`: in [1], the outcome was inactive. The Potency entry in the test on AA1029, in the test on ATS189, in the test on ATS95, with CP191, with CP192 and in the test with CP238 was “inactive” in each case. For the same compound, the Potency entry in the test on CP256, in the test with CP262, in the test on CP265, in the test with Dd2, with N140 and in the test with P93_24 was “inactive” each time. For the same compound, the Potency result in the test on PC15, in the test with SC27B and in the test with TAB109 was “inactive” each time.

For the compound `CCOC(=O)[C@H](CCc1ccccc1)N[C@@H](C)C(=O)N1[C@H](C(=O)O)C[C@H]2CCC[C@@H]21`, the call in test [1] was inactive. The Potency result in the test with AA1029, with AS120, in the test on ATS189, in the test on ATS95, in the test on CP191 and in the test on CP192 was “inactive” throughout. Moreover, the Potency entry in the test on CP238, in the test with CP247, in the test with CP256, in the test on CP262, in the test with CP265 and in the test on Dd2 was “inactive” in each case. The Potency entry in the test on N140, with P93_24, in the test with PAD, with PC15, with SC27B and in the test with TAB109 was “inactive” throughout. In the test with TAB165, the Potency entry is “inactive”.

In the case of `CN(C)CCn1nnnc1SCC1=C(C(=O)O)N2C(=O)[C@@H](NC(=O)Cc3csc(N)n3)[C@@H]2SC1`, the compound was called inactive in [1]. Moreover, the Potency entry in the test on AA1029, in the test on AS120, in the test with ATS95, in the test on CP192, with CP238 and in the test on CP247 was “inactive” in each case. The Potency entry in the test with CP256, in the test with CP262, with Dd2 and in the test on SC27B was “inactive” in each case.

Take `CC(=O)C[C@H](c1ccc([N+](=O)[O-])cc1)c1c(O)c2ccccc2oc1=O`: the call in [1] was inactive. Also, the Potency entry in the test on AA1029, with AS120, with ATS189, with ATS95, with CP191 and in the test with CP192 was “inactive” throughout. The Potency result with CP238, in the test on CP247, in the test on CP256, in the test on CP262, with CP265 and in the test with Dd2 was “inactive” each time. In addition, the Potency entry with N140, in the test with P93_24, in the test with PAD, in the test on PC15, in the test with SC27B and with TAB109 was “inactive” in each case. The Potency result in the test on TAB165 was “inactive”.

For `C[C@@H](C(=O)O)c1ccc(C(=O)c2ccccc2)s1`, in test [1], the outcome was inactive. Further, the Potency entry in the test with AA1029, with AS120, in the test with ATS189, with ATS95, with CP191 and with CP192 was “inactive” in each case. Moreover, the Potency entry with CP238, in the test on CP247, with CP256, in the test on CP262, in the test on CP265 and with Dd2 was “inactive” throughout. Further, the Potency result in the test with N140, in the test on P93_24, with PAD, with PC15, in the test on SC27B and with TAB109 was “inactive” each time. In addition, the Potency entry in the test on TAB165 is “inactive”.

On to `COc1c(O[C@H]2O[C@@H](CO)[C@@H](O)[C@@H](O)[C@@H]2O)cc2c(c1OC)-c1ccc(SC)c(=O)cc1[C@H](NC(C)=O)CC2`, for which the compound was called inactive in test [1]. For the same compound, the Potency entry in the test with AA1029, in the test with AS120, with ATS189, in the test on ATS95, in the test with CP191 and in the test on CP192 was “inactive” in each case. The Potency entry in the test on CP238, with CP247, in the test with CP256, in the test with CP262, in the test with CP265 and in the test on Dd2 was “inactive” throughout. Besides, the Potency result in the test with N140, in the test on P93_24, with PAD, with PC15, in the test on SC27B and in the test with TAB109 was “inactive” throughout. The Potency entry in the test on TAB165 is “inactive”.

As to `CC(=O)OCC(=O)[C@@]1(O)[C@H](C)C[C@@H]2[C@H]3CCC4=CC(=O)C=C[C@]4(C)[C@]3(F)[C@@H](O)C[C@@]21C`, the compound was called inactive in test [1]. The Potency result with AA1029, in the test with AS120, in the test with ATS189, with ATS95, in the test with CP191 and in the test with CP192 was “inactive” each time. Further, the Potency entry in the test on CP238, with CP247, with CP256, with CP262, in the test with CP265 and with Dd2 was “inactive” throughout. Further, the Potency entry in the test with N140, in the test with P93_24, in the test on PAD, in the test with PC15, with SC27B and in the test on TAB109 was “inactive” throughout. Also, the Potency result in the test with TAB165 is “inactive”.

Turning to `C[C@H](C(=O)O)c1cccc(Oc2ccccc2)c1`, the Potency entry with AA1029, in the test with AS120, with ATS189, in the test on ATS95, in the test on CP191 and in the test with CP192 was “inactive” each time. The Potency entry in the test with CP238, with CP247, with CP256, in the test on CP262, with CP265 and in the test with Dd2 was “inactive” each time. In addition, the Potency result in the test on N140, in the test with P93_24, in the test on PAD, with PC15, with SC27B and with TAB109 was “inactive” throughout. Moreover, the Potency result in the test with TAB165 is “inactive”.

In the case of `CC1(C)O[C@H]2C[C@@H]3[C@H]4CCC5=CC(=O)CC[C@@]5(C)[C@]4(F)[C@@H](O)C[C@@]3(C)[C@@]2(C(=O)CCl)O1`, the compound was classed as inactive in test [1]. Further, the Potency in the test with AA1029 was 2.82 µM (active); in the test on AS120, 3.98 µM (active); in the test on ATS189, 3.55 µM (active); in the test on ATS95, 1.58 µM (active); in the test with CP191, 3.16 µM (active); with CP247, 3.98 µM (active). For the same compound, the Potency is 3.55 µM (active) in the test on CP256; 3.98 µM (active) in the test with CP265; 2.51 µM (active) in the test with N140; 3.55 µM (active) in the test with P93_24; 3.55 µM (active) with PC15; 1.41 µM (active) with TAB109. Besides, in the test with TAB165, the Potency was 3.16 µM (active).

As to `C[C@@H]1Cc2ccccc2N1NC(=O)c1ccc(Cl)c(S(N)=O)c1` (some centres undefined), the Potency entry in the test on AA1029, in the test on AS120, in the test on ATS189, with ATS95, with CP191 and with CP192 was “inactive” each time. Moreover, the Potency entry with CP238, in the test with CP247, in the test with CP256, with CP262, in the test with CP265 and with Dd2 was “inactive” in each case. Besides, the Potency result in the test on N140, with P93_24, with PAD, with PC15, in the test on SC27B and in the test on TAB109 was “inactive” in each case. Besides, the Potency result in the test on TAB165 is “inactive”.

As for `C=CC1=C(C(=O)O)N2C(=O)[C@@H](NC(=O)/C(=N\OCC(=O)O)c3csc(N)n3)[C@@H]2SC1`, the compound was called inactive in [1]. For the same compound, the Potency entry in the test with AA1029, with AS120, in the test on ATS189, with ATS95, in the test on CP191 and with CP192 was “inactive” in each case. In addition, the Potency result in the test with CP238, with CP247, with CP256, with CP262, with CP265 and with Dd2 was “inactive” in each case. The Potency entry in the test on N140, in the test with P93_24, with PAD, in the test on PC15, in the test on SC27B and in the test with TAB109 was “inactive” in each case. Further, in the test on TAB165, the Potency entry is “inactive”.
